# Values joined by “and” are separate entries in the source; they are usually repeats but may differ in a detail not shown here. Equal entries are not always repeated. Results filed as inconclusive are left out. Active and inactive are the calls of the source.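 The calls were made as follows, unless noted: active = compounds killing one labelled cell type while sparing the other, by normalised counts and ratio limits, not self-fluorescent; inactive = the rest.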
# Legend:
# [1] = EMT-state selective cytotoxicity in co-culture – imaging, PC-3E GFP, TEM4-18 mCherry, primary screen (AID 1345086); conditions: PC-3E GFP / TEM4-18 mCherry co-culture, imaging cell counts, at 1 µM; for red/green cell ratio (normalised): actives lie on both sides;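 as to all read-outs here: cells exposed to compound for 72 h before imaging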;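 as to red/green cell ratio (normalised): normalised mesenchymal count divided by normalised epithelial count so high means epithelial killing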
# [2] = system: Neuropilin-2 / VEGF-C interaction (human); experiment: small molecules blocking Neuropilin-2/VEGF-C interaction – biochemical, microplate binding format, z-score (AID 743281; call rule not given here); conditions: microplate NRP2/VEGF-C binding assay; stronger effect = lower value
# [3] = modulation of C. elegans fzo-1 (AID 1259413; call rule not given here;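 also: fzo-1 mutant C. elegans worms in liquid wells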); conditions: C. elegans fzo-1 modulator screen, mean read-out; stronger effect = higher value
# [4] = biological target: ATP-dependent translocase ABCB1 (Homo sapiens) (UniProt P08183); experiment: P-glycoprotein substrate transport blockade – cell-based (AID 377; in the data active = fluorescence slope change above about 50%); conditions: MDR1-expressing cells, fluorescent substrate accumulation slope; stronger effect = higher value; concentration not given here
# [5] = compounds altering circadian rhythm period length – cell-based, LOPAC library, luminescence reporter (AID 2774; call rule not given here;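 also: values are relative to mean of DMSO wells on each plate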); conditions: circadian reporter cells, at 7 µM, actives lie on both sides
# [6] = compounds altering viability of human ES cells (AID 493140; call rule not given here;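 also: cells exposed to compounds for four days before counting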); conditions: human embryonic stem cell survival screen; stronger effect = higher value
# [7] = P. berghei load reduction in hepatocytes – cell-based, HepG2, luciferase luminescence, HepG2 viability, primary screen (AID 624349; in the data active = parasite load remaining mostly below about 12%, no sharp cut-off; inactive = mostly above about 10%;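 also: 100% = mean of DMSO negative control wells on the same plate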); conditions: P. berghei liver stage in HepG2, luciferase luminescence, concentration not given here; parasite load remaining: stronger effect = lower value; viability: measured here: HepG2 viability without parasites
# [8] = system: Hepatitis C virus NS3 helicase; experiment: blockers of NS3h binding to ssDNA – biochemical, fluorescence polarization, LOPAC1280 library, primary screen (AID 687035; in the data active = inhibition above about 37%); conditions: Purified HCV NS3 helicase, Cy5-dT15 ssDNA binding fluorescence polarization; stronger effect = higher value; concentration not given here
# [9] = compounds altering Cy5-DNA-NS3h complex signal – biochemical, LOPAC1280, artefact control for HCV NS3 helicase inhibitor project (AID 687037; call rule not given here); conditions: Cy5-DNA-NS3h complex fluorescence interference counterscreen
# [10] = system: Aerobactin synthetase IucA (Klebsiella pneumoniae); experiment: inhibition of K. pneumoniae IucA enzyme – biochemical, Tocris library, absorbance (AID 1345561; call rule not given here;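 also: 100% = enzyme without compound and 0% = no enzyme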); conditions: purified IucA enzyme assay, absorbance (OD) read-out; stronger effect = lower value;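 tested at 8 µM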
# [11] = system: Aerobactin synthetase IucA (Klebsiella pneumoniae, hypervirulent); experiment: biochemical IucA inhibition screen of LOPAC library by absorbance (AID 1346212; call rule not given here;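 also: 100% = no compound wells and 0% = no enzyme wells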); conditions: IucA enzyme assay, absorbance (OD) readout; stronger effect = lower value;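 tested at 8 µM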
# [12] = chitosan synthesis blockers in C. neoformans – flow cytometry, Cibacron Brilliant Red staining (AID 1347148; call rule not given here;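 also: compound exposure lasted three days at 37 degrees C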); conditions: Cryptococcus neoformans chitosan, stronger effect = lower value; at 10 µM unless noted
# [13] = blockers of cellular phospholipid synthesis – cell-based, LOPAC library, screen 4, primary screen (AID 1347384; call rule not given here); conditions: animal cells, phospholipid biosynthesis inhibition screen; at 10 µM
# [14] = MELAS cybrid and Rieske KO viability enhancers – cell-based, MELAS cybrids, Rieske KO mouse fibroblasts, CellTiter-Glo, primary screen (AID 1508586;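 active = mean z-score across replicates of 1.96 or higher in either the MELAS or the Rieske mutant cell line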;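 also: z relative to plate mean and SD of compound and empty wells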); conditions: low glucose
# [15] = galactose survival enhancers in mitochondrial complex I cybrids – cell-based, galactose medium, ATP luminescence, primary screen (AID 1645843;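 active = z-score of at least 1.8 in each of two replicates, scored against plate mean and spread of sample wells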;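 also: positive z means more ATP and so rescue of galactose-driven cybrid death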); conditions: complex I mutant cybrid cells, 72 h, stronger effect = higher value
# [16] = system: Aerobactin synthetase IucA (Klebsiella pneumoniae hvKP1); experiment: IucA enzyme inhibition, primary screen, biochemical, Spectrum library (AID 1346200; call rule not given here;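 also: 100% = wells without compound and 0% = wells lacking enzyme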); conditions: malachite green pyrophosphate, A620, at 8 µM, stronger effect = lower value
# [17] = measured here: epithelial PC-3E GFP cell survival
# [18] = measured here: mesenchymal TEM4-18 mCherry cell survival
# [19] = counts scaled to control wells, 1 = unselective
# Sequence of ATP-dependent translocase ABCB1 (Homo sapiens) (P08183 whole entry, looked up): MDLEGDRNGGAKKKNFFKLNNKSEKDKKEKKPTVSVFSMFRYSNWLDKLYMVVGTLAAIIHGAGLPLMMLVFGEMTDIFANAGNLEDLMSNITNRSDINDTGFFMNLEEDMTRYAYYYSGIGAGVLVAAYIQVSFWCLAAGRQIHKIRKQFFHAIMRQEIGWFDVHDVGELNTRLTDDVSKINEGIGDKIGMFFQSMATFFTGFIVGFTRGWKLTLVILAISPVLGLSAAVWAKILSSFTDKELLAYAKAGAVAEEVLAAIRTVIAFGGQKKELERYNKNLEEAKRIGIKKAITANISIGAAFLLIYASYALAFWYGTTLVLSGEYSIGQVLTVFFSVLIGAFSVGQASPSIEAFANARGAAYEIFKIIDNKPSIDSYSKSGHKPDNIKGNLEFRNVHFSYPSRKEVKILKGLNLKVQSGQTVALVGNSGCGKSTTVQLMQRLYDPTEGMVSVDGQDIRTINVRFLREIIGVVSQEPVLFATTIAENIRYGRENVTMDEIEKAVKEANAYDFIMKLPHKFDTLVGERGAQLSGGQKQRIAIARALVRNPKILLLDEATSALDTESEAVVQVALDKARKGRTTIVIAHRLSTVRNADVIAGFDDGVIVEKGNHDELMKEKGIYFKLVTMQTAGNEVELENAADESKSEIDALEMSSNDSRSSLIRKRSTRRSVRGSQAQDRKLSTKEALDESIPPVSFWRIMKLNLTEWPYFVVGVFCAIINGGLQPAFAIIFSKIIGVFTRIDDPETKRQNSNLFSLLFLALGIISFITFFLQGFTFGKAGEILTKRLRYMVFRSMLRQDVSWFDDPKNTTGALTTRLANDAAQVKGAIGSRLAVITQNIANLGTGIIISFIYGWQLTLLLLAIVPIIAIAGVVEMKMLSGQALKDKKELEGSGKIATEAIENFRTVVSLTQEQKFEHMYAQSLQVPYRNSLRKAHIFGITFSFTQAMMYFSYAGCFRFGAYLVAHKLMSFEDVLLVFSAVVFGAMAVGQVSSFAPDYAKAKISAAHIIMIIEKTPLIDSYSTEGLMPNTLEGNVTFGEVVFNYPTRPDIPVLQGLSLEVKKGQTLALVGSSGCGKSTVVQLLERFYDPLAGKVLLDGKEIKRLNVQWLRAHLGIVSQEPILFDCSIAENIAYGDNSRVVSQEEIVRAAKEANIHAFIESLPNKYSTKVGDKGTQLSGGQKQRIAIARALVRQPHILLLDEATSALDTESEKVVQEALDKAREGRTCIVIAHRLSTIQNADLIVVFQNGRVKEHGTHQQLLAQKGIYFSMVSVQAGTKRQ
smiles,measurement,setting,value
C[C@]12CCC(=O)C=C1CCC1C2CC[C@@]2(C)C1CC[C@H]2O (stereo partly drawn),red/green cell ratio (normalised),[1],1.17 (inactive)
same,normalised cell number,[1]; [17],0.92
same,normalised cell number,[1]; [18],1.08
CC12CCC(=O)C=C1CC[C@@H]1[C@@H]2CCC2(C)[C@H]1CC[C@]2(C)O (stereo partly drawn),outcome,[2],inactive
same,mean signal,[3],283 (inactive)
CN1C[C@H](C(=O)N[C@]2(C)O[C@@]3(O)C4CCCN4C(=O)[C@H](Cc4ccccc4)N3C2=O)C=C2c3cccc4[nH]cc(c34)C[C@H]21 (stereo partly drawn),red/green cell ratio (normalised),[1],0.93 (inactive)
same,normalised cell number,[1]; [17],1.08
same,normalised cell number,[1]; [18],1
CCC(C)C1C(=O)OC(C(C)C)C(=O)N(C)C(C(C)C)C(=O)OC(C(C)C)C(=O)N(C)C(C(C)C)C(=O)OC(C(C)C)C(=O)N1C (stereo not drawn),red/green cell ratio (normalised),[1]; [19],0.98 (inactive) and 0.86 (inactive)
same,normalised cell number,[1]; [17],1.02 and 0.67
same,normalised cell number,[1]; [18],1 and 0.58
C=Cc1cc(OC)c2c(c1)c(=O)oc1c2cc(OC)c2c(O)ccc([C@@H]3O[C@@H](C)[C@H](OC(C)=O)[C@H](N(C)C)[C@H]3O)c21,red/green cell ratio (normalised),[1]; [19],0.75 (inactive)
same,normalised cell number,[1]; [17],0.41
same,normalised cell number,[1]; [18],0.31
CC12CCC(=O)C[C@@H]1CC[C@@H]1[C@@H]2CCC2(C)[C@H]1CC[C@]2(C)O (stereo partly drawn),outcome,[2],inactive
same,mean signal,[3],277 (inactive)
Oc1ccc2c3c1O[C@H]1c4[nH]c5ccccc5c4CC4(O)C(C2)N(CC2CC2)CC[C@]314 (stereo partly drawn),outcome,[2],inactive
same,mean signal,[3],234 (inactive)
C=C1C[C@@H]2[C@H](CCC3(C)C(=O)CC[C@@H]23)C2(C)C=CC(=O)C=C12 (stereo partly drawn),outcome,[2],inactive
same,mean signal,[3],265 (inactive)
C/C1=C\[C@@H](C)C/C=C/[C@H]2[C@@H]3O[C@]3(C)[C@@H](C)[C@H]3[C@H](Cc4c[nH]c5ccccc45)NC(=O)[C@]32C(=O)/C=C/C(=O)[C@@H]1O,red/green cell ratio (normalised),[1]; [19],0.89 (inactive)
same,normalised cell number,[1]; [17],1.11
same,normalised cell number,[1]; [18],1
O=C1CC2OCC=C3CN4CC[C@]56c7ccccc7N1C5[C@H]2[C@@H]3CC46 (stereo partly drawn),red/green cell ratio (normalised),[1]; [19],1.12 (inactive)
same,normalised cell number,[1]; [17],1.02
same,normalised cell number,[1]; [18],1.14
NCCc1c[nH]c2ccc(O)cc12,fluorescence slope change,[4],73.4% (active)
same,period change,[5],-0.28 h (inactive)
same,survival,[6],12.7 (inactive)
same,parasite load remaining,[7],63.9% (inactive) and 71.4% (inactive)
same,viability,[7],113% and 89.1%
same,inhibition,[8],-1% (inactive)
same,fluorescence ratio (interference),[9],1 (inactive)
same,red/green cell ratio (normalised),[1],1.02 (inactive)
same,normalised cell number,[1]; [17],0.95
same,normalised cell number,[1]; [18],0.96
same,remaining activity,[10],97.8% (inactive)
same,remaining activity,[11],107% (inactive)
same,fold fluorescence,[12],4 [at 283.7 µM] (inactive)
same,outcome,[13],inactive
same,z-score,"[14]; MELAS cybrid survival, CellTiter-Glo 48 h, stronger effect = higher value",-0.165 (inactive) and -0.0524 (inactive)
same,z-score,"[14]; Rieske KO mouse fibroblast survival, CellTiter-Glo 72 h",-0.179 and -0.331
same,z-score,[15],0.29 (inactive) and 0.4 (inactive)
C[C@@H]1CC[C@@]2(OC1)OC1C(O)C3C4CC[C@H]5C[C@H](O[C@@H]6O[C@H](CO)[C@H](O[C@@H]7O[C@H](CO)[C@@H](O)[C@H](O[C@@H]8OC[C@@H](O)[C@H](O)[C@H]8O)[C@H]7O[C@@H]7O[C@H](CO)[C@H](O)[C@H](O[C@@H]8O[C@H](CO)[C@@H](O)[C@H](O)[C@H]8O)[C@H]7O)[C@H](O)[C@H]6O)[C@H](O)C[C@]5(C)C4CC[C@]3(C)C1[C@@H]2C (stereo partly drawn),red/green cell ratio (normalised),[1],0.84 (inactive)
same,normalised cell number,[1]; [17],0.9
same,normalised cell number,[1]; [18],0.76
same,activity remaining,[16],111% (inactive)
N#Cc1cc(I)c(O)c(I)c1,red/green cell ratio (normalised),[1]; [19],1.04 (inactive)
same,normalised cell number,[1]; [17],1.08
same,normalised cell number,[1]; [18],1.12
COc1cc2c(c3oc4cccc(O)c4c(=O)c13)[C@@H]1C=CO[C@@H]1O2,red/green cell ratio (normalised),[1],0.95 (inactive)
same,normalised cell number,[1]; [17],1.04
same,normalised cell number,[1]; [18],0.98
COC[C@]12CN(C=O)C3[C@@H]4[C@H](OC)C1[C@]3(C1CC3(O)C(OC)C(O)C4(OC(C)=O)C1C3OC(=O)c1ccccc1)[C@@H](OC)C[C@H]2O (stereo partly drawn),red/green cell ratio (normalised),[1],1 (inactive)
same,normalised cell number,[1]; [17],1.06
same,normalised cell number,[1]; [18],1.06
same,activity remaining,[16],118% (inactive)
C[C@H]1OC(O[C@H]2[C@@H](O)CC(O[C@H]3[C@@H](O)C[C@H](O[C@H]4CC[C@]5(C)C6CC[C@]7(C)[C@@H](C8=CC(=O)OC8)[C@@H](O)C[C@]7(O)[C@@H]6CC[C@@H]5C4)O[C@@H]3C)O[C@@H]2C)C[C@H](O)C1O (stereo partly drawn),red/green cell ratio (normalised),[1],0.34 (inactive)
same,normalised cell number,[1]; [17],0.21
same,normalised cell number,[1]; [18],0.07
same,activity remaining,[16],115% (inactive)
CC(=O)OCC1=C(C(=O)O)N2C(=O)[C@@H](N)C2SC1 (stereo partly drawn),red/green cell ratio (normalised),[1],1.18 (inactive)
same,normalised cell number,[1]; [17],0.96
same,normalised cell number,[1]; [18],1.14
O=C(O)COc1ccc(O)cc1,red/green cell ratio (normalised),[1]; [19],1.05 (inactive)
same,normalised cell number,[1]; [17],1.09
same,normalised cell number,[1]; [18],1.15
C[C@]12CCC3C(CC[C@@H]4CC(=O)CC[C@]34C)C1CCC2=O (stereo partly drawn),red/green cell ratio (normalised),[1],1.04 (inactive)
same,normalised cell number,[1]; [17],0.88
same,normalised cell number,[1]; [18],0.91
CCN1C[C@]2(OC(=O)c3ccccc3NC(C)=O)CCC(OC)[C@]34C1[C@@H](CC23)[C@@]1(O)CC(OC)[C@H]2CC4C1(O)[C@H]2OC (stereo partly drawn),red/green cell ratio (normalised),[1],1 (inactive)
same,normalised cell number,[1]; [17],0.94
same,normalised cell number,[1]; [18],0.93
CN1C(=O)c2ccccc2NC(=O)[C@@H]1Cc1ccccc1,red/green cell ratio (normalised),[1]; [19],1.03 (inactive)
same,normalised cell number,[1]; [17],1.1
same,normalised cell number,[1]; [18],1.13
CCC(C)C(=O)O[C@@H]1C[C@@]2(C)[C@H](c3ccoc3)OC(=O)CC23OC2(C)OC34[C@H](OC(=O)C(C)C)C3(O)[C@@H](OC(=O)C5(C)OC5C)[C@@]5(C)C[C@]3(O)[C@@](C)([C@H]5CC(=O)OC)C14O2 (stereo partly drawn),red/green cell ratio (normalised),[1]; [19],1.06 (inactive)
same,normalised cell number,[1]; [17],0.98
same,normalised cell number,[1]; [18],1.04
CC[C@H]1CN2CCC1C[C@@H]2[C@H](O)c1ccnc2ccc(OC)cc12 (stereo partly drawn),red/green cell ratio (normalised),[1]; [19],0.88 (inactive)
same,normalised cell number,[1]; [17],1.22
same,normalised cell number,[1]; [18],1.07
CC1CC[C@]2(NC1)O[C@H]1CC3C4CC[C@H]5C[C@@H](O)CC[C@]5(C)C4CC[C@]3(C)[C@H]1[C@@H]2C (stereo partly drawn),red/green cell ratio (normalised),[1]; [19],0.81 (inactive)
same,normalised cell number,[1]; [17],1.1
same,normalised cell number,[1]; [18],0.89
same,activity remaining,[16],96.8% (inactive)
CC(=O)O[C@@H]1CC2C(C)(C)C(=O)C=C[C@]2(C)C2CC[C@]3(C)C(=CC(=O)O[C@H]3c3ccoc3)[C@@]21C (stereo partly drawn),red/green cell ratio (normalised),[1],1.01 (inactive)
same,normalised cell number,[1]; [17],0.98
same,normalised cell number,[1]; [18],0.99
same,activity remaining,[16],123% (inactive)
Fc1ccc(C2CCNCC2COc2ccccc2)cc1 (stereo not drawn),red/green cell ratio (normalised),[1]; [19],0.82 (inactive)
same,normalised cell number,[1]; [17],1.28
same,normalised cell number,[1]; [18],1.05
